# Screens (PubChem)
# ClpP mod = qHTS Assay for Activators of ClpP; AID 651965, 2013; purified B. subtilis ClpP, FRET peptide cleavage, 20 min; hit rate 1.9% among 340,000; Potency, µM (highest dose often 57.5 µM), inactives show at the top dose activity change, negative = active; active means well fitted falling curve with a large enough effect; inconclusive means small, poorly fitted or top-dose-only effect; inactive means no such curve, though single readings can be large or run the other way; further: the source files actives as falling curves though it sought activators and does not explain the sign; nearly all actives have a fitted effect of over 65% in size
# Target sequence (P80244 whole entry, looked up): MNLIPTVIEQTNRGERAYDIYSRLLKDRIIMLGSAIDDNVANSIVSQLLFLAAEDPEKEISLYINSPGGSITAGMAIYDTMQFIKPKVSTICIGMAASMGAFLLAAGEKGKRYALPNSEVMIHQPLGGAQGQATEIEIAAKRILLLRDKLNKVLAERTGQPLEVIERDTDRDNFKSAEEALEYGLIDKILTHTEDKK
#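 Purified B. subtilis ClpP, 10 microg/mL final in Tris/HCl pH8 with KCl, BSA, glycerol and Tween-20, cleaved an Abz/nitrotyrosine-quenched decapeptide. Fluorescence (ex 320, em 430) was read at 0 and 20 min at room temperature. Delta was normalized to 5.8 microM ADEP and DMSO/no-enzyme controls.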
# TDP1 cell noCPT = qHTS for Inhibitors of human tyrosyl-DNA phosphodiesterase 1 (TDP1): qHTS in cells in absence of CPT | DT40 Tdp1-/- hTDP1 cells, no CPT, ATP luminescence, 48 h | Potency, µM (titrated, usually from 46.2 µM), inactives show at the top dose activity change, negative = growth inhibition, hits mostly inhibitors | hit rate 15% among 420,000; further: on the % scale 0 is the no-effect control and ±100 the full control effect; nearly all actives have a fitted effect of over 55% in size
#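 Growth kinetics read by CellTiter-Glo luminescence after ≥48 hr at 37 °C. Cells: DT40 Tdp1-/- stably carrying human TDP1, 400 per well, compound exposure in the absence of CPT (DMSO vehicle).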
# DT40 TDP1 CPT = qHTS for Inhibitors of human tyrosyl-DNA phosphodiesterase 1 (TDP1): qHTS in cells in presence of CPT. chicken DT40 Tdp1-/-;hTDP1 cells + 20 nM CPT, ATP luminescence, 48 h. Potency, µM (series often up to 46.2 µM), without a hit: at the highest dose activity change, negative = growth inhibition, hits mostly inhibitors. hit rate 12% among 420,000. AID 686979, 2013; further: on the % scale 0 is the no-effect control and ±100 the full control effect; nearly all actives have a fitted effect of over 55% in size
#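 Cell growth measured by CellTiter-Glo luminescence after a minimum 48 h, 37 C compound exposure with 20 nM CPT in Tdp1-knockout DT40 cells stably expressing hTDP1, seeded 400/well; qHTS titration format.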
# TDP1 inh = qHTS Assay for Inhibitors of Tyrosyl-DNA Phosphodiesterase (TDP1); Tyrosyl-DNA phosphodiesterase 1 (Homo sapiens), Q9NUW8; recombinant TDP1, AlphaScreen DNA substrate cleavage; Potency, µM (top dose mostly 130 µM), for the others: at the top dose activity change, negative = inhibition, usual class: inhibitors; hit rate 0.28% among 350,000; further: on the % scale 0 is the no-effect control and ±100 the full control effect; nearly all actives have a fitted effect of over 40% in size
#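 Steps: enzyme plus compound, 15 min RT; add biotin/phosphotyrosine-FITC oligonucleotide (15 nM final), react 5 min; add donor/acceptor beads (10 ug/ml final), 10 min; read AlphaScreen. Tdp1 at 1 nM final.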
# * hit, by the source's call; ? = inconclusive; . = no result given; [ ] = another dose, or the depositor's remark. The list is not random: actives were taken first. Their share in the collection is about 17%. Unless noted, the call rests on the fitted dose curve; in most records, active means well fitted curve in the direction sought with a large enough effect; inconclusive means small, poorly fitted or top-dose-only effect, or another doubt; inactive means no such curve, though single readings can be large; an effect the other way counts as inactive or inconclusive. Potency means the concentration at half of the fitted maximal effect.
SMILES,ClpP mod,TDP1 cell noCPT,DT40 TDP1 CPT,TDP1 inh
Cc1ccccc1-c1cccc(CN2CCc3nnc(C(C)NC(=O)c4cccnc4)n3CC2)c1 (centres undefined),.,-5%,-5%,.
CC(=O)c1cccc(NC(=O)CSc2n[nH]c(=O)n2C2CC2)c1,.,?,-5%,0%
O=C(NCCCc1ccccc1)C1CCN(C(=O)N2CCOc3ccc(Cl)cc32)CC1,-4%,15µM*,16µM*,-1%
COc1ccc(Cn2c(=O)c3[nH]cnc3n(-c3ccccc3C)c2=O)cc1,?,5.2µM*,3.7µM*,3%
CC(CNC(=O)Cn1ccc2cc(S(=O)(=O)N3CCCCCC3)ccc21)c1ccccc1 (centres undefined),-23%,?,16µM*,3%
CC(C)(C)c1ccc(S(=O)(=O)NC(=O)C2(C)CCN2C(=O)C2CC2)cc1 (centres undefined),-2%,3%,-6%,.
Cn1c2ccccc2c2cc(/C=N/NC(=O)c3cc(O)ccc3O)ccc21,-4%,15µM*,12µM*,-12%
CCn1c(-c2ccccc2F)nc2cc(NC(C)=O)cc(C(=O)N3CCCCC3c3nccn3C)c21 (centres undefined),.,-1%,2%[9.04 µM],.
Cc1csc(NC(=O)C(NC(=O)c2ccccc2F)C(C)C)n1 (centres undefined),.,21µM*,?,3%
Cn1c(=O)c2c(c3ccccc31)OC(=O)CC2c1ccc(C(F)(F)F)cc1 (centres undefined),4%,-9%,26%,7%
CO/N=C1\CN(c2nc3c(cc2F)c(=O)c(C(=O)O)cn3C2CC2)CC1CN (centres undefined),.,4.6µM*,4.6µM*,6%[56.1 µM]
CC(=O)Nc1ccc(Nc2nnc(-c3ccc(C)c(S(=O)(=O)NCCO)c3)c3ccccc23)cc1,-1%,3%,5%,7%
COc1ccc(C(=O)NCCCN2CCOCC2)cc1,1%,-2%,6%,4%
NNC(=O)COc1cccc(Oc2ccccc2)c1,.,18µM*,?,5%
CC(=O)Nc1ccc(S(=O)(=O)Nc2ccccc2C(=O)NCc2cccnc2)cc1,.,-3%,-2%,9%
CC(=O)Nc1ccc(NC(=O)c2nc(SCc3ccccc3F)ncc2Cl)cc1,-30%,-8%,-22%,.
CCC(C)C1Nc2ccc(C(=O)NCCc3ccc(OC)c(OC)c3)cc2NC1=O (centres undefined),-4%,?,16µM*,6%
CC(OC(=O)C1CCN(S(=O)(=O)c2ccc(C(C)(C)C)cc2)CC1)C(=O)N(C)C1CCCCC1 (centres undefined),-2%,?,?,.
COc1cc(CNCCO)cc(Br)c1OCc1cccs1,1%,29µM*,-17%,1%
O=[N+]([O-])c1ccc(N2CCN(S(=O)(=O)c3ccc(Cl)cc3)CC2)cc1NCC1CCCO1 (centres undefined),-1%,-5%,-8%,2%
O=c1oc2ccc(Br)cc2cc1-c1nc2c(s1)CCc1ccccc1-2,3%,-15%,?,-6%
O=C(COC(=O)c1ccc(S(=O)(=O)N2CCOCC2)cc1)NCc1ccco1,-2%,2%,-22%,.
COc1ccc(-n2cc(C(=O)c3cc4ccccc4oc3=O)c(C(C)=O)n2)cc1,0%,?,23µM*,0%
CCn1c(=N)c(C(=O)NCc2cccnc2)cc2c(=O)n3cc(C)ccc3nc21,0%,4%,-7%,.
C[C@@]12C(=O)Nc3ccc(Br)cc3C(=O)N1[C@H]1c3ccccc3OC[C@@H]1[C@@H]2c1ccccc1,-6%,?,?,3%
SMILES,ClpP mod,TDP1 cell noCPT,DT40 TDP1 CPT,TDP1 inh
CC1(C)Cc2c(C#N)c(N3CCN(C(=O)c4ccco4)CC3)nc(Cc3ccccc3)c2CO1,28µM*,?,?,2%
CN1CCN(C(c2ccc(F)cc2)c2ccc3cccnc3c2O)CC1 (centres undefined),3%,-6%,4%,.
Cc1ccc(NC(=O)Nc2nnc(N3CCCC3)s2)c(C)c1,0%,-4%,-1%,0%
Cc1cccc(NC(=O)CCNS(=O)(=O)c2cc(Br)cnc2N)c1C,?,-2%,-8%,2%
CN1C(=O)c2ccccc2Sc2ccc(NC(=O)c3ccccc3F)cc21,-14%,15µM*,18µM*,1%
O=C1C2CC=CCC2C(=O)N1c1ccc(Cc2ccncc2)cc1 (centres undefined),-2%,11µM*,18µM*,-1%
CCOc1ccc(C)cc1S(=O)(=O)n1nc(C)cc1C,.,0%,0%,5%
CCOC(=O)N1CCN(C(=O)C[C@@H]2C[C@@]3(C(=O)OC)CC(C)(C)CC=C3N(Cc3ccccc3)C2=O)CC1,1%,?,?,.
Cc1ccccc1-c1cc(C(=O)NCc2cccc(Br)c2)nn1CC1CC(c2cccc([N+](=O)[O-])c2)=NO1 (centres undefined),-4%,?,-26%,2%
Cc1ccc(S(=O)(=O)N2CCCCC2)cc1C(=O)OC(C)C(=O)NCC1CCCCC1 (centres undefined),-2%,18µM*,?,.
CC(=O)OC1(C(C)=O)CCC2C3CC(Cl)C4=CC(=O)CCC4(C)C3CCC21C (centres undefined),.,23µM*,?,.
CCNC(=O)C(=O)N/N=C/c1cc([N+](=O)[O-])ccc1O,.,?,15µM*,9%
Cc1ccccc1OCC(=O)N(Cc1ccc(N(C)C)cc1)CC1CCCO1 (centres undefined),-1%,21µM*,?,9%
Cc1ccc(-c2nn(-c3ccccc3)cc2/C=N/NC(=O)c2ccncc2)o1,.,23µM*,?,6%
CC1Cc2cc(S(=O)(=O)N3CCC(C(=O)NCc4ccco4)CC3)ccc2N1C(=O)C1CCC1 (centres undefined),.,23µM*,?,3%
CCOC(=O)[C@]12CCC=C1N(Cc1ccc3c(c1)OCO3)C(=O)[C@H](CC(=O)NCc1cccc3ccccc13)C2,-17%,?,?,.
O=c1[nH]c2ccccc2nc1-c1nnnn1C1CCCC1,5%,-20%,-12%,.
O=C(Nc1ccccc1N1CCCC1)c1cc2ccccc2o1,-12%,?,?,8%
CCCCCn1c(CCCNC(=O)c2ccccc2)nc2ccccc21,0%,21µM*,23µM*,6%
Cc1cccc(N2CCN(C(=O)CN3C(=O)COc4ccc(S(=O)(=O)N5CCCCCC5)cc43)CC2)c1C,-3%,16µM*,?,4%
Cc1cc(=O)oc2cc(OCC(=O)NCCN3CCOCC3)c(Cl)cc12,.,-10%,-5%,3%
CCN(CC)C1=C(Cl)C(=O)C(Cl)C12OCCO2 (centres undefined),.,-7%,3%,9%
COc1ccc(S(=O)(=O)N2CCCCCC2)cc1C(=O)N(C)CC(=O)Nc1c(Cl)cccc1Cl,-1%,?,?,-4%
CCn1cc(CNC(=O)c2cc(COc3ccc(F)cc3F)on2)cn1,-1%,23µM*,?,4%
Fc1ccc(NC(=S)NNc2ncc(C(F)(F)F)cc2Cl)c(F)c1,.,13µM*,12µM*,5%
COc1ccc(C2c3[nH]c4ccccc4c3C[C@H]3C(=O)N(c4ccccc4C(=O)NCCN4CCOCC4)C(=O)N23)cc1 (some centres undefined),0%,?,23µM*,.
CCOc1ccc(OCCSc2nc3ccccc3[nH]2)cc1,-1%,21µM*,16µM*,4%
